PubChem BioAssay AID2620 (National Center for Advancing Translational Sciences (NCATS), 2010)
Results filed as inconclusive are left out. The call rests on the fitted dose curve; in most records, active means well fitted curve in the direction sought with a large enough effect; inconclusive means small, poorly fitted or top-dose-only effect, or another doubt; inactive means no such curve, though single readings can be large or run the other way.

What follows are compounds tested against Pyruvate kinase PKM (Homo sapiens) (UniProt P14618) (assay: Secondary LDH Assay for Activators of Human Pyruvate Kinase M1 Isoform: for Probe SAR). Conditions: purified hPK-M1, LDH-coupled NADH fluorescence kinetic; series mostly up to 58.2 µM; activity change, negative = inhibition: at the top concentration.
Sequence of Pyruvate kinase PKM (Homo sapiens) (P14618 whole entry, looked up, canonical isoform): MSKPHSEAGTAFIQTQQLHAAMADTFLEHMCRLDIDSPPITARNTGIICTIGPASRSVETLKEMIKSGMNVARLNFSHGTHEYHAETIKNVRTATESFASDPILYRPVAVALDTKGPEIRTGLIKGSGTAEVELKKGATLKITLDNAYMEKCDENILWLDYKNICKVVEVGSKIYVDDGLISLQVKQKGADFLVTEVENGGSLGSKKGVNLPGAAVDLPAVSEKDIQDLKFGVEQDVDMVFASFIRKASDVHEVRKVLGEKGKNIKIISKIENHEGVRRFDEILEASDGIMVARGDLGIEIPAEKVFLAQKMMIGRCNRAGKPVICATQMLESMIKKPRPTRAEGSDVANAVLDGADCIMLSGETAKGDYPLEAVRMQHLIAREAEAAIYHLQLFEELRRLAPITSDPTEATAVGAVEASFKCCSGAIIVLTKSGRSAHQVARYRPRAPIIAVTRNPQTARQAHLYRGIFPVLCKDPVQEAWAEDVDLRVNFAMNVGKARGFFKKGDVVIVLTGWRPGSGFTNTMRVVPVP
Source text: NIH Chemical Genomics Center [NCGC]
Matthew G. Vander Heiden, M.D., Ph.D. [Harvard Medical School, 77 Avenue Louis Pasteur, Boston, MA 02115]
Human pyruvate kinase […] (hPK-M1)enzyme was supplied as a highly purified (>95% pure) preparation from Harvard Medical School and a secondary assay was used to evaluate compounds. This assay couples the formation of pyruvate from […] using lactate dehydrogenase (LDH) and NADH. The depletion of NADH is followed in a fluorescent-based kinetic assay that follows the formation of pyruvate to lactate, as catalyzed LDH. Pyruvate kinase substrates, PEP and ADP, were present in the assay at 0.1 mM and 4 mM respectively. In this kinetic assay initial rates were determined by following the fluorescence of NADH depletion.
NCGC Assay Protocol Summary:
Three uL of substrate mix (final concentration, 50 mM Tris-Cl pH 8.0, 200 mM KCl, 15 mM MgCl2, 0.1 mM PEP, 4.0 mM ADP, and 0.2 mM NADH) was dispensed into black-solid 1536 well plates. 23 nL of compounds were delivered by a pin tool and 1 uL of enzyme mix (final concentrations, 10 nM hPK-M1 and 1 uM of LDH) was added. Plates were immediately placed in ViewLux (Perkin Elmer) and NADH fluorescence was determined at 30 second exposure intervals for between 3 and 6 minutes. Data were normalized to the uninhibited controls.
Further: % of control where 0% means no effect.

Activity change, negative = inhibition, inactive:
COc1ccc(-c2nc3cccc(C)n3c2Nc2ccc(C)cc2)cc1 2.94%, Cc1ccc(NS(=O)(=O)c2cc3c(cc2N2CCC2)NC(=O)CC3)cc1C -3.5%, O=C1c2ccccc2C(=O)N1c1ccncc1 10.2%, Cc1ccc(NS(=O)(=O)c2ccc3ccccc3c2)cc1C 15.8%, O=C1CCc2cc(S(=O)(=O)NCc3ccccc3)ccc2N1 3.91%, O=C1CCc2cc(S(=O)(=O)Nc3ccccn3)ccc2N1 -5.19%, O=C1CCc2cc(S(=O)(=O)Nc3ccncc3)ccc2N1 8.5%, Cc1ccc2nc(-c3ccc(C)o3)c(Nc3ccc(Cl)cc3)n2c1 -22%, O=C1CCc2cc(S(=O)(=O)Nc3ccc(-c4ccccc4)cc3)ccc2N1 3.36%, O=C1CCc2cc(S(=O)(=O)Nc3ccc4ncccc4c3)ccc2N1 -3.94%, O=C1c2ccccc2C(=O)N1c1cccc(O)c1 6.45%, O=C1c2ccccc2C(=O)N1c1ccc(O)cc1 7.32%, COc1ccccc1N1C(=O)c2ccccc2C1=O 11.6%, O=C1CCc2cc(Cl)c(S(=O)(=O)Nc3ccc(Cl)c(Cl)c3)cc2N1 2.94%, Cc1cc(NS(=O)(=O)c2ccc3c(c2)CCC(=O)N3)ccc1Cl -2.64%, CC(=O)N1CCc2cc(S(=O)(=O)Nc3ccc(C)c(C)c3)ccc21 8.26%, Cc1ccc(NS(=O)(=O)c2ccc3c(c2)CC(=O)N3)cc1C 2.06%, Cc1ccc(NS(=O)(=O)c2cc3c(cc2Cl)NC(=O)C3)cc1C -4.8%, Cc1ccc(NS(=O)(=O)c2cc3c(cc2-c2ccccc2)NC(=O)CO3)cc1C -1.77%, O=S1(=O)N=C(Oc2ccccc2Cl)c2ccccc21 5.42%, CSc1cc2c(s1)c1cnn(Cc3cccc(N)c3)c(=O)c1n2C -11.2%, CC(=O)N1c2ccc(S(=O)(=O)Nc3ccc(C)c(C)c3)cc2CC1C (stereo not given) 1.97%, O=C1CCc2cc([S+](=O)([O-])NC3CCOCC3)ccc2N1 -2.1%, Cc1ccc(N[S+](=O)([O-])c2cc3c(cc2CCc2ccccc2)NC(=O)CO3)cc1C 3.8%, Cc1ccc(C)c(OC2=NS(=O)(=O)c3ccccc32)c1 -2.31%, Cc1ccc(NS(=O)(=O)c2cccc(F)c2)cc1C 4.61%, Cc1ccc2nc(-c3cccs3)c(Nc3ccccc3)n2c1 -2.02%, Cc1ccc(NS(=O)(=O)c2cc3c(cc2Cl)CCC(=O)N3)cc1C 3.19%, Cc1ccc(Cl)cc1NS(=O)(=O)c1cc2c(cc1Cl)CCC(=O)N2 4.27%, Cc1c(Cl)cccc1NS(=O)(=O)c1cc2c(cc1Cl)CCC(=O)N2 2.07%, COc1cccc(NS(=O)(=O)c2ccc3c(c2)CCC(=O)N3)c1 3.28%, O=C1c2ccccc2C(=O)N1c1ccc2ccccc2n1 -5.97%, N#Cc1cccc(NS(=O)(=O)c2ccc3c(c2)CCC(=O)N3)c1 -1.28%, Cc1cc(C)n2c(Nc3ccccc3)c(-c3ccc(C)o3)nc2n1 2.62%, Cc1ccc(NC(=O)c2ccc3c(c2)CCC(=O)N3)cc1C 4.99%, Cc1cc(NS(=O)(=O)c2ccc3c(c2)CCC(=O)N3)ccc1F 4.47%, Cc1ccc(NS(=O)(=O)c2cc3c(cc2F)NC(=O)CC3)cc1C 17.7%, COc1ccccc1NS(=O)(=O)c1ccc2c(c1)CCC(=O)N2 3.42%, CCNc1cccc(S(=O)(=O)N2CCCN(S(=O)(=O)c3ccc4c(c3)OCCO4)CC2)c1 7.36%, COc1cc(F)c(S(=O)(=O)N2CCCN(S(=O)(=O)c3cccc(N)c3)CC2)c(F)c1 13.9%
